Data published in PubChem BioAssay (NCATS).
Records with an inconclusive call do not appear. Activity calls are given as the source filed them. Unless noted, calls come from the whole dose curve; as a rule, active = well fitted curve in the direction sought with a large enough effect; inconclusive = small, poorly fitted or top-dose-only effect, or another doubt; inactive = no such curve, though single readings can be large; an effect the other way counts as inactive or inconclusive.

Legend:
[1] = Cell Viability - BJ (AID 421; calls by dose curve;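 note: potency is the fitted concentration of half-maximal effect; cells exposed to compound for 40 hours at 37 °C before readout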); conditions: BJ fibroblast viability, qHTS
Outline: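 Normal human BJ foreskin fibroblasts, 1500/well in complete medium, treated 40 hr at 37 °C. Cellular ATP by CellTiter-Glo luminescence; normalized to DMSO and 100 uM tamoxifen, AC50 from Hill fit.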

[2] = Cell Viability - Jurkat (AID 426;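 active = dose-dependent loss of cell ATP signal giving a full or clear fitted curve, ranked by lower potency value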; note: potency is the fitted concentration of half-maximal effect); conditions: qHTS
Outline: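 Cells of the human T-cell leukemia line Jurkat (E6-1) are seeded at 5000 per well, treated with compound across a concentration range for 40 hours at 37 °C, then lysed with CellTiter-Glo; luminescence reports ATP.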

[3] = Cell Viability - Hek293 (AID 427;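 active = compounds whose dose-response curve shows a full or clear partial loss of cell viability, called from curve shape rather than a numeric limit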;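 note: potency is the fitted concentration of half-maximal effect; cells exposed to compound for 40 hours at 37 °C before reading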); conditions: qHTS
Outline: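 HEK293 cells in complete medium were exposed to compound for 40 hr at 37 °C, then cellular ATP was read by CellTiter-Glo luminescence. Data were normalized to DMSO (basal) and 100 uM tamoxifen (100% inhibition), and AC50 came from Hill fits.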

[4] = Cell Viability - HepG2 (AID 433; calls by dose curve;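 note: potency is the fitted concentration of half-maximal effect; potency for ATP loss meaning cytotoxicity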); conditions: qHTS
Outline: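 Cytotoxicity read as ATP loss (CellTiter-Glo luminescence) after 40 hr compound exposure of HepG2, 1500 cells/well, 37 °C. AC50 by Hill equation; 0% set by DMSO, 100% inhibition by 100 uM tamoxifen.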

[5] = Cell Viability - MRC5 (AID 434; calls by dose curve;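 note: potency is the fitted concentration of half-maximal effect; potency reflects cytotoxicity seen as loss of intracellular ATP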); conditions: MRC5 lung fibroblast viability, qHTS
Outline: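 AC50 values come from Hill-equation fits of intracellular ATP loss, measured by CellTiter-Glo luminescence. Normal lung fibroblasts (MRC5) had 40 hr compound treatment at 37 C, normalized between DMSO and 100 uM tamoxifen.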

[6] = Cell Viability - SK-N-SH (AID 435; calls by dose curve; note: potency is the fitted concentration of half-maximal effect); conditions: SK-N-SH neuroblastoma cell viability qHTS
Outline: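 qHTS cytotoxicity: CellTiter-Glo ATP luminescence after 40 h compound exposure of human neuroblastoma SK-N-SH cells at 37 °C. AC50 derived by Hill-equation fitting, with DMSO as basal and 100 uM tamoxifen as full inhibition.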

[7] = molecular target: Mitogen-activated protein kinase 10 (Mus musculus) (UniProt Q61831); assay: JNK3 AlphaScreen Assay (AID 530; active = well fitted curve in either direction with a large enough effect, not every such curve was filed as active;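 note: kinase came from lysate of stimulated human HepG2 cells; signal reports phosphorylation of biotinylated GST-cJun 1-79 at Ser73 with 10 µM ATP; % is set by controls: 0 for no effect and ±100 for the full control effect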); conditions: JNK3 lysate, c-Jun phosphorylation; series mostly up to 57.1 µM
Outline: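 qHTS titrations with 15 min compound pre-incubation before adding ATP (10 uM final). Read-out: AlphaScreen of Ser73-phosphorylated biotin-GST-cJun using HepG2 lysate JNK3 activated by IL-1β and TNFα.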

[8] = Cell Viability - NIH 3T3 (AID 541); conditions: NIH 3T3 cell viability, qHTS; activity change, negative = cytotoxicity: at 92.2 µM (top of the series);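 note: plate controls were DMSO alone for no effect and tamoxifen positive control for full effect; nearly all actives have a fitted effect of over 25% in size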
Outline: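 Cells seeded at 1000/well, rested 5 hr at 37 °C, then dosed and incubated 40 hr at 37 °C. CellTiter-Glo added, 20 min room temperature, luminescence read. AC50 by Hill fit.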

[9] = Cell Viability - HUV-EC-C (AID 542); conditions: HUV-EC-C endothelial cell viability, qHTS; series mostly up to 92.2 µM; note: % is set by controls: 0 for no effect and ±100 for the full control effect; nearly all actives have a fitted effect of over 35% in size
Outline: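 Cells were seeded at 1000 per well and incubated 5 hr at 37 °C before compound addition. After 40 hr at 37 °C, CellTiter-Glo reagent was added for 20 min and luminescence read. AC50 values came from Hill-equation modelling.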

[10] = Cell Viability - H-4-II-E (AID 543); conditions: H-4-II-E rat hepatoma viability; series mostly up to 92.2 µM; note: % is set by controls: 0 for no effect and ±100 for the full control effect; nearly all actives have a fitted effect of over 35% in size
Outline: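 Cells seeded at 1500 per well and rested 5 hr; compounds added; 40 hr incubation at 37 °C; CellTiter-Glo added, 20 min at room temperature; luminescence read. Hill-equation fits gave AC50.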

[11] = Cell Viability - Renal Proximal Tubule (AID 545); conditions: renal proximal tubule cells viability, primary cells of rat origin; series mostly up to 91.7 µM; note: nearly all actives have a fitted effect of over 40% in size
Outline: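 Viability taken as intracellular ATP (CellTiter-Glo luminescence) after 40 hr, 37 °C compound treatment of primary proximal tubule cells from rat kidney, 1000 cells/well; Hill-equation fits of qHTS concentration-response data gave AC50.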

[12] = Cell Viability - Mesenchymal (AID 546); conditions: mesenchymal cells viability, qHTS; series mostly up to 91.7 µM;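 note: cells exposed to compound for 40 hours before reading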
Outline: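 CellTiter-Glo luminescence (intracellular ATP, 20 min room temperature) after 40 hr compound exposure at 37 °C of 1000 glomerulus-derived human kidney mesenchymal cells/well; AC50 values obtained by fitting qHTS concentration-response data to the Hill equation.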

[13] = Cellular Toxicity (caspase-3) HepG2 (AID 654); conditions: HepG2 caspase-3 activation, luminescence; series mostly up to 92.2 µM;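 note: cells exposed to compound for 16 hours before reading; 0% = DMSO alone and 100% = caspase signal from 100 µM tamoxifen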
Outline: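 Caspase 3/7 activation in HepG2 is measured as rising luminescence after a 16 hr treatment at 37 °C. Values are scaled between DMSO basal and 100 uM tamoxifen, and AC50 is fitted with the Hill equation.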

[14] = Cellular Toxicity (caspase-3) Jurkat (AID 655); conditions: Jurkat caspase-3 activation, luminescence; caspase-3 activation: at 92.2 µM (top of the series), DMSO = 0%, tamoxifen = 100%;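 note: cells exposed to compound for 16 h at 37 °C before reading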
Outline: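 Luminescent Caspase-Glo 3/7 read-out (20 min, room temperature) after 16 h compound treatment at 37 C of 5000 Jurkat cells per well. AC50 derived by Hill-equation fitting, scaled between DMSO basal and 100 uM tamoxifen stimulation.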

[15] = Cellular Toxicity (caspase-3) HUV-EC-C (AID 656); conditions: HUV-EC-C cells, caspase-3 activation (apoptosis), vehicle = 0, 100 µM tamoxifen = 100%; series mostly up to 92.2 µM
Outline: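 Luminescent Caspase-Glo 3/7 readout after 16 h, 37 °C compound exposure of HUV-EC-C endothelial cells, 1000 per well, complete medium. AC50 derived by Hill fitting, with DMSO as baseline and 100 uM tamoxifen as full activation.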

[16] = Cellular Toxicity (caspase-3) SHSY5Y (AID 657); conditions: SH-SY5Y caspase-3 activation, DMSO zero, 10 µM staurosporine = 100%; series mostly up to 91.7 µM
Outline: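 Luminescent Caspase-Glo 3/7 read-out, 1 hr room temperature, follows 16 hours of compound treatment of SH-SY5Y cells at 37 °C. Normalization: DMSO basal, 10 uM staurosporine as 100%; AC50 values from Hill-equation concentration-response fits.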

[17] = Cellular Toxicity (caspase-3) BJ (AID 658); conditions: BJ fibroblasts, luminescence, normalized: DMSO 0%, staurosporine 100%; series mostly up to 91.7 µM
Outline: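 Caspase-Glo 3/7 luminescence, read 1 hr after reagent at room temperature, in normal BJ fibroblasts exposed 16 hours at 37 °C. AC50 values from Hill-equation concentration-response, scaled between DMSO basal and 10 uM staurosporine as 100%.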

[18] = Cell Viability - SH-SY5Y (AID 544); conditions: SH-SY5Y neuroblastoma cell viability; viability change, negative = cytotoxic: at 92.2 µM (top of the series); note: nearly all actives have a fitted effect of over 55% in size
Outline: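 Cells were plated at 1500 per well and allowed 5 hr at 37 °C. Compounds were added across a concentration range and incubated 40 hr at 37 °C. CellTiter-Glo was added for 20 min at room temperature before luminescence reading.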

[19] = Cellular Toxicity (caspase-3) MRC-5 (AID 659); conditions: MRC-5 cells, luminescence, normalized: DMSO 0%, 10 µM staurosporine 100%; series mostly up to 91.7 µM
Outline: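 Luminescent Caspase-Glo 3/7 read-out (1 h, room temperature) after a 16 h, 37 °C compound exposure of MRC-5 lung fibroblasts at 1500 cells/well. Concentration-response AC50 from Hill equation; 0% DMSO, 100% 10 uM staurosporine.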

[20] = Cell Viability - N2a (AID 540); conditions: N2a mouse neuroblastoma cell viability; activity change, negative = cytotoxicity: at 92.2 µM (top of the series);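 note: plate controls were DMSO alone for no effect and tamoxifen control for full effect; nearly all actives have a fitted effect of over 45% in size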
Outline: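 Cytotoxicity was scored as loss of cellular ATP in N2a cells, a mouse neuroblastoma line. Compounds are applied in a qHTS concentration series for 40 hr at 37 °C.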

CCCCN(CCO)CCCC
inactive: Potency [1] > 92 µM | Potency [2] > 92 µM | Potency [3] > 92 µM | Potency [4] > 92 µM | Potency [5] > 92 µM | Potency [6] > 92 µM | outcome [7] | Potency [8] | Potency [9] | Potency [10] | Potency [11] | Potency [12] | Potency [13] | caspase-3 activation [14] -0.474% | outcome [15] | outcome [16] | outcome [17]

O=C1OC(=O)c2c(Br)c(Br)c(Br)c(Br)c21
inactive: Potency [1] > 92 µM | Potency [2] > 92 µM | Potency [3] > 92 µM | Potency [4] > 92 µM | Potency [5] > 92 µM | Potency [6] > 92 µM | outcome [7] | Potency [8] | Potency [9] | Potency [10] | Potency [18] | Potency [11] | Potency [12] | Potency [13] | caspase-3 activation [14] -0.0657% | outcome [15] | outcome [16] | outcome [17] | outcome [19]

CCOC(C)(C)C
inactive: Potency [1] > 92 µM | Potency [2] > 92 µM | Potency [3] > 92 µM | Potency [4] > 92 µM | Potency [5] > 92 µM | Potency [6] > 92 µM | outcome [7] | Potency [8] | Potency [9] | Potency [10] | Potency [18] | Potency [12] | Potency [13] | outcome [15] | outcome [16] | outcome [17] | outcome [19]

CC/C=C/C#N
inactive: Potency [1] > 92 µM | Potency [2] > 92 µM | Potency [3] > 92 µM | Potency [4] > 92 µM | Potency [5] > 92 µM | Potency [6] > 92 µM | outcome [7] | Potency [8] | Potency [10] | Potency [18] | Potency [11] | Potency [12] | Potency [13] | caspase-3 activation [14] -0.0351% | outcome [15] | outcome [16] | outcome [17] | outcome [19]

O=C(Cl)c1c(Cl)cccc1Cl
inactive: Potency [1] > 92 µM | Potency [2] > 92 µM | Potency [3] > 92 µM | Potency [4] > 92 µM | Potency [5] > 92 µM | Potency [6] > 92 µM | outcome [7] | Potency [8] | Potency [10] | Potency [18] | Potency [11] | Potency [12] | Potency [13] | caspase-3 activation [14] 2.4% | outcome [15] | outcome [16] | outcome [17] | outcome [19]

N#Cc1ccccc1
inactive: Potency [1] > 92 µM | Potency [2] > 92 µM | Potency [3] > 92 µM | Potency [4] > 92 µM | Potency [5] > 92 µM | Potency [6] > 92 µM | activity change, negative = cytotoxicity [20] 6.76% | Potency [8] | Potency [9] | Potency [18] | Potency [11] | Potency [12] | Potency [13] | caspase-3 activation [14] -1.39% | outcome [15] | outcome [16] | outcome [17] | outcome [19]

C1CCCC1
inactive: Potency [1] > 92 µM | Potency [2] > 92 µM | Potency [3] > 92 µM | Potency [4] > 92 µM | Potency [5] > 92 µM | Potency [6] > 92 µM | outcome [7] | Potency [8] | Potency [9] | Potency [11] | Potency [12] | Potency [13] | caspase-3 activation [14] -0.234% | outcome [15] | outcome [16] | outcome [17]

O=C(O)c1cc(Cl)cc(Cl)c1
inactive: Potency [1] > 92 µM | Potency [2] > 92 µM | Potency [3] > 92 µM | Potency [4] > 92 µM | Potency [5] > 92 µM | Potency [6] > 92 µM | outcome [7] | activity change, negative = cytotoxicity [20] -1.73% | Potency [18] | Potency [11] | Potency [12] | Potency [13] | caspase-3 activation [14] -1.52% | outcome [15] | outcome [16] | outcome [17] | outcome [19]

FB(F)F
inactive: Potency [1] > 92 µM | Potency [2] > 92 µM | Potency [3] > 92 µM | Potency [4] > 92 µM | Potency [5] > 92 µM | Potency [6] > 92 µM | activity change, negative = cytotoxicity [20] 5.96% | Potency [8] | Potency [9] | Potency [10] | Potency [11] | Potency [12] | caspase-3 activation [14] 1.14% | outcome [15] | outcome [16] | outcome [17] | outcome [19]

Cc1ccc(C#N)cc1
inactive: Potency [1] > 92 µM | Potency [2] > 92 µM | Potency [3] > 92 µM | Potency [4] > 92 µM | Potency [5] > 92 µM | Potency [6] > 92 µM | outcome [7] | Potency [8] | Potency [9] | Potency [18] | Potency [11] | Potency [12] | caspase-3 activation [14] 0.554% | outcome [15] | outcome [16] | outcome [17] | outcome [19]

O=C1CCCCC1
inactive: Potency [1] > 92 µM | Potency [2] > 92 µM | Potency [3] > 92 µM | Potency [4] > 92 µM | Potency [5] > 92 µM | Potency [6] > 92 µM | activity change, negative = cytotoxicity [20] -6.92% | Potency [8] | Potency [9] | Potency [18] | Potency [11] | Potency [12] | Potency [13] | caspase-3 activation [14] 1% | outcome [15] | outcome [16] | outcome [17] | outcome [19]

COc1ccc(N)c(OC)c1
inactive: Potency [1] > 92 µM | Potency [2] > 92 µM | Potency [3] > 92 µM | Potency [4] > 92 µM | Potency [5] > 92 µM | Potency [6] > 92 µM | outcome [7] | activity change, negative = cytotoxicity [20] -1.93% | Potency [12] | caspase-3 activation [14] 0.6% | outcome [15] | outcome [16] | outcome [17] | outcome [19]
